Source: PubChem
This is a sample that favours compounds with a hit; in the whole collection about 3.8% have one here.
GLS inh = blocks human kidney-isoform glutaminase activity; GLS enzymatic activity, qHTS titration; Potency, µM (highest dose often 45.5 µM), for the others: top-dose activity change, negative = inhibition, most hits filed as inhibitors; 410,000 compounds, 0.21% hits; AID 624170
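Human kidney-isoform GLS in 45 mM KH2PO4 pH 8.2, 0.02% Tween-20, with compound, started with 1mM L-Glutamine (added stock). Glutamate oxidase/HRP/Amplex red coupled fluorescence read at start and after 30 min at RT.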
GCN5L2 inh = inhibitors of human GCN5L2 histone acetyltransferase. 390,000 compounds, 0.21% hits. Potency, µM (highest dose often 58.9 µM), for the others: top-dose activity change, negative = inhibition, hits mostly inhibitors. GCN5L2 HAT assay, ThioGlo1 CoA-SH fluorescence
Target sequence (Q92830 whole entry, looked up): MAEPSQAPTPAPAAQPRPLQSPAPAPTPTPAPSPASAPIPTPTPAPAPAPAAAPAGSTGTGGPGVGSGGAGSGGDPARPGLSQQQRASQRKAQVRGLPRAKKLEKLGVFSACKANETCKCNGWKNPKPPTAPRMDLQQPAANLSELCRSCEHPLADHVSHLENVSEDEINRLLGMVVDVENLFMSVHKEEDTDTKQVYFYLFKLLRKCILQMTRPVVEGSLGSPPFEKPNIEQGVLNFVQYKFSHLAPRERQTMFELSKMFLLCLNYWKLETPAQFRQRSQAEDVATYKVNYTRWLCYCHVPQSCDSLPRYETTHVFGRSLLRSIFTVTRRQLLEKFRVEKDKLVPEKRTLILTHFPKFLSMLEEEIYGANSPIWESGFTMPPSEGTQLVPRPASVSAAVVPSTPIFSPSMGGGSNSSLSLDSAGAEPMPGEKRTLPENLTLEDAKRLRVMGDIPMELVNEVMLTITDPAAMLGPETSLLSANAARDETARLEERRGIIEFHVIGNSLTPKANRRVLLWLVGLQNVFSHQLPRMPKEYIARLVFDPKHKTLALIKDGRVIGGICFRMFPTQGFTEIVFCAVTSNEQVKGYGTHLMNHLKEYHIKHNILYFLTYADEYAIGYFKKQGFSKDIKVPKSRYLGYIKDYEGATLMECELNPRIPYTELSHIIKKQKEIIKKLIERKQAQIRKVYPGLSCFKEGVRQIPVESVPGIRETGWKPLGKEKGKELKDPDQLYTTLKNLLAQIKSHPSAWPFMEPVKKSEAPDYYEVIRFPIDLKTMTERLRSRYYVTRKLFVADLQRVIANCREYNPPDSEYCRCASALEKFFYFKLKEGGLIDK
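GCN5L2 (20nM final) in 50mM HEPES, 0.1mM EDTA pH 7.5, 0.01% Tween-20 was preincubated 15 min at room temperature with compound, then given ThioGlo1 (50uM), H3(1-25) peptide (75uM) and acetyl-CoA (70uM); CoA-thiol fluorescence (Ex340/Em540) was read at 0 and 20 min.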
VDR inhibitor = blocks the human vitamin D receptor; P11473; VDR-SRC2-3 peptide fluorescence polarization, 2 h; Potency, µM, for inactives: max response, negative = inhibition, actives largely listed as inhibitors; 400,000 compounds, 0.93% hits; AID 504847
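Compounds are added to VDR with labelled SRC2-3 coactivator peptide and held 2 h at room temperature. Inhibition of the VDR–peptide interaction is then read as a change in fluorescence polarization.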
TrxR1 substrate = is turned over as a substrate by rat TrxR1; 390,000 compounds, 0.01% hits; Potency, µM (doses to about 114 µM), without a hit: at the top dose activity change, negative = substrate turnover; purified TrxR1 substrate turnover, NADPH consumption readout; further: nearly all actives have a fitted effect of over 50% in size
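Rat TrxR1, dispensed at 90 nM, was prereduced with 400 uM NADPH (final) for 5 min at ~22 deg C, then incubated with compound 15 min before 400 uM selenite. A first-read NADPH fluorescence drop versus no-compound background flagged substrates.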
rTrxR1 inhibitor = inhibitors of rat thioredoxin reductase 1; O89049; recombinant rTrxR1, NADPH fluorescence consumption, selenite substrate; Potency, µM (highest dose often 114 µM), inactives show top-dose activity change, negative = inhibition, most hits filed as inhibitors; 390,000 compounds, 1% hits; AID 588453; further: nearly all actives have a fitted effect of over 65% in size
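Rat TrxR1 (90 nM in the dispensed reagent) was pre-reduced with 400 uM NADPH for 5 min at room temperature, then incubated with compound for 15 min. After 400 uM selenite was added, NADPH fluorescence (Ex 340/Em 450 nm) was followed for 8 min.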
Sfp PPTase inh = inhibitors of Bacillus subtilis Sfp phosphopantetheinyl transferase | Potency, µM, for inactives: largest response in the series, negative = inhibition, hits mostly inhibitors | 310,000 compounds, 3.5% hits | Q9F4F7 | Biochemical Sfp PPTase activity, qHTS;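 further: the enzyme is Sfp with the accession as filed and its product quenches rhodamine fluorescence; 0% = enzyme reaction without inhibitor and -100% = no enzyme wells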
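Buffer: 50 mM Hepes-Na pH 7.6, 10 mM MgCl2, 0.01% Nonidet P-40, 0.01% BSA. Enzyme 15 nM, pre-exposed to compound 15 min; substrates then added and fluorescence change tracked over 30 min.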
* hit, by the source's call; ? = inconclusive; · = not tested or not shown; ! = a repeat was not active; [ ] = remark or other dose. The call rests on the fitted dose curve; in most records, active means well fitted curve in the direction sought with a large enough effect; inconclusive means small, poorly fitted or top-dose-only effect, or another doubt; inactive means no such curve, though single readings can be large; an effect the other way counts as inactive or inconclusive. Unless noted, on the % scale 0 is the no-effect control and ±100 the full control effect; potency means the concentration at half of the fitted maximal effect.

SMILES	GLS inh	GCN5L2 inh	VDR inhibitor	TrxR1 substrate	rTrxR1 inhibitor	Sfp PPTase inh
CCOC(=O)c1ccc(NC(=O)CSc2ccc(-c3cccnc3)nn2)cc1	7%	-4%	-3%	0%	5%	2%
CCOC(=O)c1c(N2C(=O)C=CC2=O)sc(C)c1C	?	?	-95%	6%	2.2µM*	2.5µM*
COC(=O)c1ccc(CSc2ncnc3c2nnn3-c2ccc(OC)cc2)o1	3%	0%	-4%	-1%	2%	-19%
Cc1cccc(C)c1NC(=S)NC(=O)CCc1ccccc1	3%	-2%	-10%	-2%[57.1 µM]	3.5µM*	5%
CC(=O)O/N=C/c1c(Cl)n(C)c2ccccc12	0%	-12%	-23%	-14%	13%[57.1 µM]	15%
O=C1N/C(=N\S(=O)(=O)Cc2ccccc2)S/C1=C/c1cc([N+](=O)[O-])ccc1O	?	-6%	?	?	-30%	28µM*
O=C(Nc1cnn(Cc2ccc(F)cc2)c1)c1cnn2c(C(F)F)cc(-c3ccccc3)nc12	12%	22%	11%	-3%	4%	14µM*
O=C(O)c1cc(O)c2c(c1)C(=O)c1cc(O)cc(O)c1C2=O	18µM*	-18%	-15%	-3%	-14%	10µM*!
CC(=O)Nc1ccc(NC2=CC(=O)c3ccccc3C2=O)cc1	-10%	17%	6%	-7%	-19%	56µM*
N#Cc1c(Cl)cccc1N1CCCC1	3%	-4%	4%	5%	9%	9%
Cc1cc(C)c(NC(=O)/C(=C/c2ccco2)c2ccccc2)c(C)c1	-2%	-11%	-7%	-2%	?	35µM*
Oc1ccc(/C=N/n2c(-c3ccco3)csc2=Nc2cccnc2)c(O)c1	-5%	-4%	1%	-6%	-12%	45µM*
c1ccc(CCNc2nc(-c3ccccn3)cs2)cc1	-9%	33%	12%	8%	20%	20µM*
Cc1c(/C(O)=C2/C(=O)C(=O)N(CCN3CCOCC3)C2c2cccs2)cnn1-c1ccccc1 (stereo not drawn)	5%	-4%	4%	4%[57.1 µM]	-37%	-1%
CC(=O)C1=C(c2ccccc2)NC(=O)NC1c1ccc(O)c(O)c1 (stereo not drawn)	10µM*	-4%	-7%	2%[57.1 µM]	-27%[57.1 µM]	45µM*
CC(C)c1ccc(/C=C2\C=Cc3ccccc32)cc1	·	·	·	-6%	?	·
COc1cc(CNC(C)(C)C)ccc1OCC(=O)NC(C)(C)C	1%	2%	-8%	-8%[57.1 µM]	16%[57.1 µM]	6%
COc1ccc(OC)c2c(=S)c3ccccc3[nH]c12	·	14µM*	4.5µM*	·	·	56µM*
COC(=O)C1=C(C)NC(=S)NC1c1ccc(-c2ccccc2C(=O)OC)o1 (stereo not drawn)	-20%	-5%	?	5%[57.1 µM]	8%[57.1 µM]	?
Cc1ccc(NS(=O)(=O)c2ccccc2)c2c1CC(C)(C)O2	15%	0%	-20%	7%[57.1 µM]	11%[57.1 µM]	-7%
CC(=O)Nc1ccc(-c2ccnc3c2CC(C)(C(=O)NCc2ccncc2)O3)cc1 (stereo not drawn)	16%	·	·	·	·	·
O=c1cc2oc3cc(O)c(O)cc3c(-c3ccccc3O)c-2cc1O	-26%	?	?	-11%[57.1 µM]	?	79µM*
NC(=O)c1ccccc1NC(=S)NC(=O)CCc1ccccc1	-3%	-14%	?	-14%	-31%	28µM*
O=C(NCc1ccc(/C=c2\sc3n(c2=O)CCN=3)o1)C(=O)Nc1ccccc1	·	-14%	·	·	·	22µM*
O=C(/C=C/c1ccc([N+](=O)[O-])cc1)/C=C/c1ccco1	·	-21%	·	·	·	50µM*
CCC(C)NC(=O)c1ccccc1-c1ccccc1C(=O)NC(C)CC (stereo not drawn)	-14%	4%	-8%	6%[57.1 µM]	12%[57.1 µM]	7%
Clc1ccc(C2=Nn3c(Cn4nnc5ccccc54)nnc3SC2)cc1	14%	-26%	79µM*	9%[57.1 µM]	-15%	32µM*
